Assay results taken from PubChem BioAssay (EPA / NIEHS).
Inconclusive results are not listed. The source made the active and inactive calls. How the source made its calls: active means hit-call score of the fitted dose curve at least 0.9, where 1 is the maximum; inconclusive means response in the unintended direction; inactive means score below 0.9.

Legend:
[1] = target: Estrogen receptor (Homo sapiens) (UniProt P03372); test: CCTE_Deisenroth_AIME_96WELL_LUC_Active: CCTE's 96-well Estrogen Receptor Transactivation Assay with AIME metabolic competence (ERTA luciferase; metabolism positive), Deisenroth Lab (AID 2284023)
Procedure, shortened: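 Chemicals pre-incubated 2 h with alginate-immobilized phenobarbital/beta-naphthoflavone-induced male Sprague Dawley rat liver S9, then medium transferred to VM7Luc4E2 cells for 24 h luciferase read-out. 10-point series 0.002 - 200 uM; fitted relative to 17beta-estradiol.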

[2] = target: Estrogen receptor (Homo sapiens) (UniProt P03372); test: CCTE_Deisenroth_AIME_96WELL_LUC_Inactive: CCTE's 96-well Estrogen Receptor Transactivation Assay without AIME metabolic competence (ERTA luciferase; metabolism negative), Deisenroth Lab (AID 2284025)
Procedure, shortened: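 VM7Luc4E2 breast cells, luciferase read 24 h after dosing with medium pre-incubated 2 h on alginate-water lids (metabolism negative). 10-point series 0.002–200 uM, single technical replicate, n≥4; fit relative to 17beta-estradiol.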

[3] = CCTE_Deisenroth_AIME_96WELL_CTox_Active: Cytotoxicity Assessment (CTOX) in CCTE's 96-well Estrogen Receptor Transactivation Assay with AIME metabolic competence (metabolism positive), Deisenroth Lab (AID 2284028)
Procedure, shortened: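 Chemicals (0.002–200 uM) were first incubated 2 h with alginate-immobilized phenobarbital/beta-naphthoflavone-induced male rat liver S9; conditioned medium then went onto VM7Luc4E2 cells for 24 h, with viability read by protease-substrate fluorescence, fitted bidirectionally.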

Chain of Estrogen receptor (Homo sapiens) (P03372 whole entry, looked up): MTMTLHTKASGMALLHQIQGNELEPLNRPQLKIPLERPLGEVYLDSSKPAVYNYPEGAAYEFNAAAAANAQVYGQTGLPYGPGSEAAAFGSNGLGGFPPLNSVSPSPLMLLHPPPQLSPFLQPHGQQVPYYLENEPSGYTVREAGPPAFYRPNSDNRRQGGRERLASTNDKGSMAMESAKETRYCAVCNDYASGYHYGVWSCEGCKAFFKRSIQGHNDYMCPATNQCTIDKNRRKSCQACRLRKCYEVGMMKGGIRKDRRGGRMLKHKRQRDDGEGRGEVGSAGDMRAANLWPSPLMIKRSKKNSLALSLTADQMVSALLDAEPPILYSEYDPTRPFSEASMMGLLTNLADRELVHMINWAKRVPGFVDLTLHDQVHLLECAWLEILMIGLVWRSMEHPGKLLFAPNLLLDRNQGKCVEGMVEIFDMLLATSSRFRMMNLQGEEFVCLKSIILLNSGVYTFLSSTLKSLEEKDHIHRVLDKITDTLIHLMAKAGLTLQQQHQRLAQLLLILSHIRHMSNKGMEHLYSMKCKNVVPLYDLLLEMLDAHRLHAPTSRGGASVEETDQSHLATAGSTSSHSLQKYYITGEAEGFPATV

c1ccc(CCCc2ccccc2)cc1
outcome [1]: inactive
AC50 [2]: 37.4 µM (active)
outcome [3]: inactive
